# Experimental data taken from ChEMBL document CHEMBL4513216, “Probing the Open Global Health Chemical Diversity Library for Multistage-Active Starting Points for Next-Generation Antimalarials” (ACS Infect Dis, 2020).
# About 8,600 (12%) of roughly 69,000 compounds showed an effect of 50% or more. The sample holds strong results, similar compounds and a random draw of the others, so the mix is not that of the screen.
# Test system: Plasmodium berghei
# Assay: Screen against P. berghei liver stage (PbLuc), transformed with Luciferase, at 10uM
# Format: functional, HepG2
# Details: tested at 10 uM
row,Structure (SMILES),INHIBITION [%]
1,O=S(=O)(C1CC1)N1CCO[C@H]2[C@@H](Oc3cccnc3)CC[C@@H]21,37.1
2,Cc1ccc(-c2nc(C(=O)NCC3CCOC3)cs2)cc1 (stereo not given),41.5
3,CC1CCN(c2ncc(-c3ccccc3F)c(-c3nccn3C)n2)CC1,72.05
4,COc1ccc(OCCc2cc(C3CCN(CC(C)C)C3)n[nH]2)cc1 (stereo not given),15.15
5,COCCC(=O)N1CCC(c2cc(O)n(C)n2)C1 (stereo not given),0.301
6,Cc1ccc([C@@H]2CN(S(=O)(=O)Cc3ccccc3)C[C@H]2N(C)C)cc1,55.2
7,Cc1ccc(CN2CC[C@H]3CO[C@H](CN4CCN(C)CC4)[C@H]3C2)o1,45.7
8,COc1nccnc1N1CCC2(CCCN(C(C)C)C2=O)C1 (stereo not given),-9.17
9,CCC1CN(C(=O)NCCOc2ccc3c(c2)OCO3)CCO1 (stereo not given),30.2
10,CN(C)c1ccc(C(=O)N2CCC(c3n[nH]c(C4CC4)n3)CC2)cc1,2.97
11,Cc1ccc(CN2C(=O)CCC23CCC(NC2CCOC2)CC3)cc1 (stereo not given),35.8
12,CN(C)C(=O)CC1CC2(CCN(c3ncccn3)CC2)c2ccccc21 (stereo not given),38.5
13,Cc1ccc(NC(=O)CN[C@H](C(N)=O)C(C)C)cc1F,10.7
14,COCCNC(=O)C[C@@H]1COC[C@H]2CN(C(=O)C3CCOCC3)C[C@@H]12,69.3
15,CC(CN1CCCC1=O)NC(=O)c1ccc(-c2ccco2)[nH]c1=O (stereo not given),16.6
16,CC(O)CN1CCN(C(=O)c2cnc(OC(C)C)c(Cl)c2)CC1 (stereo not given),40.5
17,Cc1[nH]ncc1CCCNC(=O)Nc1ccc(S(C)(=O)=O)nc1,22.6
18,Cc1noc(CN2CCN(CCO)CC2)n1,-14.9
19,CCCc1nnc(N2CCC3(CCC(=O)N(C)C3)CC2)o1,47.2
20,Cc1ccc(CC(=O)N2CCCC(c3cc(C(N)=O)[nH]n3)C2)cn1 (stereo not given),39.35
21,COCC(=O)N1C[C@H]2CCCC(OCc3cccnc3)[C@H]2C1 (stereo not given in full),-3.52
22,Cc1ccccc1C(C(=O)NCCS(C)(=O)=O)N(C)C (stereo not given),22.6
23,Cn1cc(CN2CCC3(CCN(c4cnn(C)c4)C3=O)C2)cn1 (stereo not given),14.8

row,Structure (SMILES),INHIBITION [%]
1,Cc1ncccc1C(=O)NCC(C)Oc1ccc(F)cc1 (stereo not given),10.1
2,CC1(C)O[C@@](C)([C@H]2CC3(CCN(c4cnccn4)CC3)CO2)CC[C@@H]1O,30.55
3,OCCN1CCCCC1C1OCCO1 (stereo not given),-45.2
4,COC(=O)c1ccc(NC(=O)CCc2ccco2)cc1,-13.6
5,Cc1cc(N2CCc3cncnc3C2)n2nc(C(F)(F)F)nc2n1,50.8
6,CN1[C@H](Cn2cncn2)C[C@@H]2CN(C3CCOCC3)CC[C@@H]21,34.6
7,N#Cc1cccnc1N1CCCC(CO)(CCOc2ccccc2)C1 (stereo not given),23.8
8,Cc1cnn(CC2CCN(c3cc(C(C)C)nc4ccnn34)CC2)c1,21.2
9,Cn1cc(CNC2CC3(CCN(S(C)(=O)=O)CC3)c3ccccc32)cn1 (stereo not given),44.8
10,Cn1cnnc1CCNC(=O)c1cnn(Cc2ccccc2)c1,10.7
11,C[C@@H]1CN(S(=O)(=O)N2CCOCC2)C[C@@]1(O)C1CC1,38.75
12,Cn1ccnc1CNC(=O)N(CCCO)C1CCCc2ccccc21 (stereo not given),-17.4
13,O=C1CC(c2ccc3c(c2)OCO3)c2snc(C(=O)O)c2N1 (stereo not given),15.1
14,c1cc2c(cc1CN1C[C@@H]3COC[C@@H](N4CCCC4)[C@@H]3C1)OCO2,39.4
15,CN1CC(=O)N(c2ccccc2)CC12CCN(S(C)(=O)=O)C2 (stereo not given),42.7
16,CN(C)C(=O)c1ccc(C2CCCNC2)nc1 (stereo not given),12.3
17,CCS(=O)(=O)N1CCc2c(CN(C)Cc3ccco3)cncc2C1,20.2
18,Cn1cc(CNCC2Cn3nnc(-c4ccccc4)c3CO2)cn1 (stereo not given),62
19,O=C(CN(Cc1ccccc1)CC1CCOCC1)NC(=O)NC1CC1,55.1
20,Cc1nc(CN(C)C(=O)NC(C)c2ccc3c(c2)OCCO3)cs1 (stereo not given),31.2
21,COc1nc(C)c(C(=O)NCc2cc(N3CCOCC3)ncn2)s1,34
22,CC(C)(C(=O)N1CCC(CS(N)(=O)=O)CC1)c1ccccc1F,17.9
23,CS(=O)(=O)NCCCN1CCCCC1c1cc2ccccc2[nH]1 (stereo not given),52

row,Structure (SMILES),INHIBITION [%]
1,Cc1noc(C)c1CN1C[C@H](C)[C@]2(CCN(Cc3cccnc3)C2=O)C1,13.7
2,CCn1cnnc1C1CCN(C(=O)c2ccc3c(c2)nnn3C)CC1,11.9
3,CCNc1ncc(C(=O)N2CCOC(CCCc3ccccc3)C2)cn1 (stereo not given),42.1
4,c1csc(CN2CCC3(CC2)COCCN3CC2CC2)n1,50.7
5,O=C(c1n[nH]c2c1CCC2)N1CCCC1c1nc(-c2ccccc2)no1 (stereo not given),-68.4
6,COCC(=O)Nc1cnn(COc2ccc(F)cc2Cl)c1,0.348
7,CC(C)(C)C(=O)NCc1cnn2ccccc12,15.7
8,CN(C)Cc1cnc2n1CCN(C(=O)NCc1ccccc1)CC2,21.6
9,Cn1ccnc1CN1CCCC(CO)(CCc2ccccc2)C1 (stereo not given),16.6
10,CCOCC1CN(C(=O)C2CCOCC2)Cc2cnn(C)c21 (stereo not given),59.9
11,Cc1cnc(N2CCCC(c3ccccc3)C2)nc1-c1ncnn1C (stereo not given),39.3
12,O=C(NCc1cc(F)cc(Br)c1)C1(O)CCSCC1,-26.2
13,CC(C)Cn1ncc(C(=O)NS(=O)(=O)C2CCCC2)c1C1CC1,58.8
14,O=C(c1ccnn1COc1ccc(Cl)cc1)N1CCSCC1,33.4
15,CCNC(=O)NC(=O)C(C)N(C)CCOc1ccccc1C (stereo not given),73.3
16,c1ccc(O[C@@H]2CO[C@@]3(CCCN(CC4CCOCC4)C3)C2)nc1,32.2
17,O=C(N[C@H]1CCCC[C@@H]1O)c1ccc(-c2nc3ccccc3[nH]2)cc1,14.5
18,CN(Cc1cc(C(C)(C)C)n[nH]1)C(=O)c1ccc2nccn2c1,48.3
19,CC(C)n1ncc2c1NC(=O)CC21C(=O)Nc2c(Cl)cccc21 (stereo not given),-75.8
20,CN(C)C(=O)NCC(=O)N1CCCC2(CCC(=O)N(CC3CC3)C2)C1 (stereo not given),24.9
21,CSCCC1c2nc[nH]c2CCN1Cc1ccnc2ccccc12 (stereo not given),-9.67
22,O=C(NCCc1ccccn1)Nc1cc(C(F)(F)F)c[nH]c1=O,1.62
23,Cc1ccc(C)c(NC(=O)N(C)Cc2cnn(C)c2)c1,39.8

row,Structure (SMILES),INHIBITION [%]
1,CN(C)C(=O)NC1COC2(CCN(Cc3ccccc3)CC2)C1 (stereo not given),37.5
2,COC(=O)CCNC(=O)c1cccc(C(=O)N(C)c2ccccc2)c1,43.4
3,Cc1cc(C)n(C2CN(CC(=O)NC(C3CC3)C3CC3)C2)n1,17.4
4,CCS(=O)(=O)CCN1CCC(N(C)Cc2ncc(C)o2)C1 (stereo not given),74.4
5,Cn1cccc1CNCC1CCCn2cc(C(C)(C)C)nc21 (stereo not given),22.3
6,CC1CCN(C(=O)C2CCCN(C(=O)Nc3ccccn3)C2)CC1 (stereo not given),89.6
7,N#CCCCOc1cccc(CN2CCCC2c2ccc[nH]2)c1 (stereo not given),43.1
8,CN(Cc1ccco1)Cc1cnc2n1CCN(S(C)(=O)=O)CC2,31.9
9,O=C(c1cnc(NCc2cccnc2)c(Cl)c1)N1CCCCC1,56.3
10,N#CCCN(C(=O)CN1CCCC1c1ccccc1Cl)c1ccccc1 (stereo not given),67.1
11,O=C(N1CCOCC1)[C@@]12CCO[C@@H]1CCN(Cc1ccccc1F)C2,36.3
12,CCN(Cc1ccc(O)c(C(=O)O)c1)CC1CCCO1 (stereo not given),42.3
13,O=C(c1ccccn1)N1CCC2(COc3ncccc3S(=O)(=O)N2)C1 (stereo not given),67.3
14,Cn1ccc(CNC(=O)Nc2ccc(S(=O)(=O)C(F)F)cc2)c1,30.4
15,Cc1nc(CN2CCC3(CCCN(Cc4ccncc4)C3)C2=O)cs1 (stereo not given),-36.9
16,Cc1sc(N)nc1-c1ccc(Cl)cc1,-7.77
17,N#Cc1cccc(CN2C[C@H](NC(=O)C3CC3)[C@H]3OCCC[C@H]32)c1,35.8
18,Cc1ncoc1C(=O)N1CCCC(c2ccc3c(N)nn(C)c3n2)C1 (stereo not given),5.2
19,CNS(=O)(=O)CC(=O)N(Cc1c(F)cccc1F)C1CCCC1,-5.59
20,COC(=O)[C@H](CC(C)C)NC(=O)c1snnc1-c1ccc(OC)cc1,24.1
21,O=C(N[C@@H]1CN(Cc2cccs2)[C@@H]2CCCO[C@@H]21)c1cscn1,-17.1
22,CSC(C)CCN(Cc1ccccn1)Cc1sccc1C (stereo not given),62.9
23,CCc1nc2n(n1)CC(NCc1nc(Cc3ccccc3)no1)CC2 (stereo not given),19.6

row,Structure (SMILES),INHIBITION [%]
1,Cc1nc(C)c(S(=O)(=O)NC(=O)c2sccc2C)s1,51.5
2,CN1CCC(c2nnc3ccc(C(=O)NC4CCCC4)cn23)C1 (stereo not given),-1.26
3,CNC(=O)Cn1ccc2ccc(NC(=O)NC(C)C(C)C)cc21 (stereo not given),15.5
4,N#Cc1nc(COc2ccc3c(c2)OCO3)oc1NC1CC1,47.1
5,Cc1nc(C)c(C(=O)N2CCc3[nH]nc(COc4ccccc4)c3C2)s1,49.5
6,CCN(Cc1ccc2c(c1)OCO2)S(=O)(=O)N(C)C(C)C,-4.16
7,CC1=N[C@@]2(CC[C@@H]3CN(Cc4cccc(Cl)c4)C[C@@H]32)C(=O)N1CC1CC1,14.9
8,O=C(C1CC=CC1)N1CCC2(CCN(Cc3ccccn3)C2=O)C1 (stereo not given),17.5
9,CS(=O)(=O)NCc1ncn2c1CN(CCN1CCCC1)CCC2,31.1
10,Cc1cc(C)c2nc(CN3CC[C@@H](O)C3)cc(O)c2c1,20.1
11,Cc1nc(CN2CCOCC3(CCN(c4cnccn4)CC3)C2)cs1,-11.6
12,Cc1cc(C)n(CC2CN(Cc3nc4ccccc4s3)CCO2)n1 (stereo not given),79.9
13,COCCN1CCN(c2ccc(C)nn2)Cc2ccc(C)nc21,51.2
14,O=C(NCc1cccs1)[C@H]1CO[C@H]2CCN(C3CCCC3)C[C@H]2C1,17.7
15,CCc1nc(CN2CCCN(C(=O)CC(F)(F)F)CC2)cs1,-19.4
16,O=c1oc(-c2ccc(F)cc2)nn1CC1CCCCO1 (stereo not given),59.3
17,CCCc1nnc(NCCc2noc(C3CC3)n2)o1,16.5
18,Cc1nn(C)c(C)c1OCC(=O)NCC(O)c1ccccc1F (stereo not given),57.5
19,Cc1ccc(CN(Cc2c[nH]cn2)C2CC(C)(C)NC(C)(C)C2)o1,19.3
20,CCN1CCCN(C(=O)c2ccc(NC(=O)CC(C)C)c(C)c2)CC1,76.6
21,CCn1cc(Cn2cc(Cl)c(N)n2)c(C)n1,-18.8
22,CC(C)N1[C@H](Cn2cncn2)C[C@@H]2CN(Cc3nccn3C)CC[C@@H]21,37.6
23,CN(C)CC(=O)N1CCC2(CC(=O)N(c3cccc(C#N)c3)C2)C1 (stereo not given),53.5
